# Laboratory results: PubChem BioAssay AID1159580 (chemical genetic matrix, 2015)
# The whole screen tested about 5,500 compounds, of which about 2,000 (36%) were called active. About 18% were inconclusive and are not listed. The list shows a part of the results. A number with no mark means an inactive call. Rule as the data show it: active = normalized growth mostly below about 0.91 (no sharp cut-off); inconclusive = no clear call, values can overlap the other calls; inactive = mostly above about 0.92.
# Experiment: chemical genetic growth profiling, strain panel (AID 1159580);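 also: tested at 20 µM; growth read once vehicle control cultures reached saturation at 30 °C; 1 = growth at the plate median or of vehicle wells; lower values mean less growth of the strain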
# Conditions: growth OD
smiles,measurement,setting,value
O=C(O)CN(CC(=O)O)Cc1cc2c(-c3ccccc3C(=O)O)c3cc(CN(CC(=O)O)CC(=O)O)c(=O)cc-3oc2cc1O,normalized growth,"S. cerevisiae deletion strains, locus YJR043C, strain POL32, hits give low values",1.01
same,normalized growth,"S. cerevisiae deletion strains, locus YJR075W, strain HOC1, hits give low values",1.03
same,normalized growth,"S. cerevisiae deletion strains, locus YKL009W, strain mrt4, hits give low values",1.02
same,normalized growth,"S. cerevisiae deletion strains, locus YKL068W, hits give low values",1.01
same,normalized growth,"S. cerevisiae deletion strains, locus YKL085W, strain MDH1 (second series), hits give low values",1.01
same,normalized growth,"S. cerevisiae deletion strains, locus YKL085W, strain MDH1, hits give low values",1.01
same,normalized growth,"S. cerevisiae deletion strains, locus YKL160W, strain elf1, hits give low values",0.96
same,normalized growth,"S. cerevisiae deletion strains, locus YKL190W, strain CNB1, hits give low values",1.01
same,normalized growth,"S. cerevisiae deletion strains, locus YKR001C, strain vps1, hits give low values",1.02
same,normalized growth,"S. cerevisiae deletion strains, locus YKR026C, strain gcn3, hits give low values",0.986
same,normalized growth,"S. cerevisiae deletion strains, locus YKR091W, strain srl3, hits give low values",0.965
same,normalized growth,"S. cerevisiae deletion strains, locus YLL001W, strain dnm1, hits give low values",0.984
same,normalized growth,"S. cerevisiae deletion strains, locus YLL026W, hits give low values",0.987
same,normalized growth,"S. cerevisiae deletion strains, locus YLL041C, strain sdh2, hits give low values",0.974
same,normalized growth,"S. cerevisiae deletion strains, locus YLR027C, strain aat2, hits give low values",0.969
same,normalized growth,"S. cerevisiae deletion strains, locus YLR039C, strain RIC1, hits give low values",1.05
same,normalized growth,"S. cerevisiae deletion strains, locus YLR058C, strain SHM2, hits give low values",1
same,normalized growth,"S. cerevisiae deletion strains, locus YLR102C, strain apc9, hits give low values",1.03
same,normalized growth,"S. cerevisiae deletion strains, locus YLR221C, strain rsa3, hits give low values",0.984
same,normalized growth,"S. cerevisiae deletion strains, locus YLR258W, strain gsy2, hits give low values",0.967
same,normalized growth,"S. cerevisiae deletion strains, locus YLR262C, strain YPT6 (second series), hits give low values",0.817 (active)
same,normalized growth,"S. cerevisiae deletion strains, locus YLR262C, strain YPT6, hits give low values",1.06
same,normalized growth,"S. cerevisiae deletion strains, locus YLR268W, strain sec22, hits give low values",1.01
same,normalized growth,"S. cerevisiae deletion strains, locus YLR320W, strain mms22, hits give low values",0.973
same,normalized growth,"S. cerevisiae deletion strains, locus YLR330W, strain CHS5, hits give low values",1.01
same,normalized growth,"S. cerevisiae deletion strains, locus YLR342W, strain FKS1 (second series), hits give low values",1
same,normalized growth,"S. cerevisiae deletion strains, locus YLR342W, strain FKS1, hits give low values",0.964
same,normalized growth,"S. cerevisiae deletion strains, locus YLR357W, strain rsc2, hits give low values",0.896
same,normalized growth,"S. cerevisiae deletion strains, locus YLR370C, strain arc18, hits give low values",0.964
same,normalized growth,"S. cerevisiae deletion strains, locus YLR371W, strain rom2, hits give low values",1.02
same,normalized growth,"S. cerevisiae deletion strains, locus YLR384C, strain iki3, hits give low values",0.973
same,normalized growth,"S. cerevisiae deletion strains, locus YLR418C, strain cdc73, hits give low values",1.03
same,normalized growth,"S. cerevisiae deletion strains, locus YML016C, strain PPZ1, hits give low values",1.01
same,normalized growth,"S. cerevisiae deletion strains, locus YML032C, strain rad52, hits give low values",1.03
same,normalized growth,"S. cerevisiae deletion strains, locus YML120C, strain ndi1, hits give low values",0.968
same,normalized growth,"S. cerevisiae deletion strains, locus YML124C, strain tub3, hits give low values",1.02
same,normalized growth,"S. cerevisiae deletion strains, locus YMR058W, strain fet3, hits give low values",0.466 (active)
same,normalized growth,"S. cerevisiae deletion strains, locus YMR078C, strain ctf18, hits give low values",1.03
same,normalized growth,"S. cerevisiae deletion strains, locus YMR125W, strain sto1, hits give low values",1.01
same,normalized growth,"S. cerevisiae deletion strains, locus YMR129W, hits give low values",0.964
same,normalized growth,"S. cerevisiae deletion strains, locus YMR205C, strain PFK2, hits give low values",0.989
same,normalized growth,"S. cerevisiae deletion strains, locus YMR223W, strain ubp8, hits give low values",1
same,normalized growth,"S. cerevisiae deletion strains, locus YMR231W, strain pep5, hits give low values",0.942
same,normalized growth,"S. cerevisiae deletion strains, locus YMR263W, strain SAP30, hits give low values",1.02
same,normalized growth,"S. cerevisiae deletion strains, locus YMR307W, strain GAS1, hits give low values",0.947
same,normalized growth,"S. cerevisiae deletion strains, locus YNL067W, strain RPL9B, hits give low values",1.03
same,normalized growth,"S. cerevisiae deletion strains, locus YNL071W, strain lat1, hits give low values",0.973
same,normalized growth,"S. cerevisiae deletion strains, locus YNL128W, strain TEP1, hits give low values",0.96
same,normalized growth,"S. cerevisiae deletion strains, locus YNL153C, strain GIM3, hits give low values",0.998
same,normalized growth,"S. cerevisiae deletion strains, locus YNL209W, strain ssb2, hits give low values",0.911 (active)
same,normalized growth,"S. cerevisiae deletion strains, locus YNL233W, strain BNI4, hits give low values",0.994
same,normalized growth,"S. cerevisiae deletion strains, locus YNL248C, strain rpa49, hits give low values",1.02
same,normalized growth,"S. cerevisiae deletion strains, locus YNL250W, strain rad50, hits give low values",1.01
same,normalized growth,"S. cerevisiae deletion strains, locus YNL271C, strain bni1, hits give low values",1.01
same,normalized growth,"S. cerevisiae deletion strains, locus YNL298W, strain CLA4, hits give low values",1.04
same,normalized growth,"S. cerevisiae deletion strains, locus YNL307C, strain MCK1, hits give low values",1.03
same,normalized growth,"S. cerevisiae deletion strains, locus YNL322C, strain KRE1 (second series), hits give low values",0.967
same,normalized growth,"S. cerevisiae deletion strains, locus YNL322C, strain KRE1, hits give low values",1.01
same,normalized growth,"S. cerevisiae deletion strains, locus YNR049C, strain mso1, hits give low values",0.956
same,normalized growth,"S. cerevisiae deletion strains, locus YNR052C, strain pop2, hits give low values",1.02
same,normalized growth,"S. cerevisiae deletion strains, locus YOL006C, strain TOP1, hits give low values",1
same,normalized growth,"S. cerevisiae deletion strains, locus YOL012C, strain htz1",1.12
same,normalized growth,"S. cerevisiae deletion strains, locus YOL147C, strain pex11, hits give low values",1.02
same,normalized growth,"S. cerevisiae deletion strains, locus YOR001W, strain rrp6, hits give low values",0.939
same,normalized growth,"S. cerevisiae deletion strains, locus YOR061W, strain CKA2, hits give low values",1
same,normalized growth,"S. cerevisiae deletion strains, locus YOR069W, strain VPS5, hits give low values",1.01
same,normalized growth,"S. cerevisiae deletion strains, locus YOR070C, strain gyp1, hits give low values",0.986
same,normalized growth,"S. cerevisiae deletion strains, locus YOR080W, strain dia2, hits give low values",0.947
same,normalized growth,"S. cerevisiae deletion strains, locus YOR083W, strain WHI5, hits give low values",0.958
same,normalized growth,"S. cerevisiae deletion strains, locus YOR106W, strain vam3, hits give low values",0.773 (active)
same,normalized growth,"S. cerevisiae deletion strains, locus YOR136W, strain idh2, hits give low values",1.02
same,normalized growth,"S. cerevisiae deletion strains, locus YOR144C, strain elg1, hits give low values",1.02
same,normalized growth,"S. cerevisiae deletion strains, locus YOR184W, strain ser1, hits give low values",1.03
same,normalized growth,"S. cerevisiae deletion strains, locus YOR265W, strain rbl2, hits give low values",0.984
same,normalized growth,"S. cerevisiae deletion strains, locus YOR270C, strain vph1, hits give low values",0.764 (active)
same,normalized growth,"S. cerevisiae deletion strains, locus YOR290C, strain snf2, hits give low values",0.904
same,normalized growth,"S. cerevisiae deletion strains, locus YOR316C, strain cot1, hits give low values",1.02
same,normalized growth,"S. cerevisiae deletion strains, locus YPL051W, strain arl3, hits give low values",0.867 (active)
same,normalized growth,"S. cerevisiae deletion strains, locus YPL055C, strain LGE1, hits give low values",0.974
same,normalized growth,"S. cerevisiae deletion strains, locus YPL078C, strain atp4, hits give low values",0.939
same,normalized growth,"S. cerevisiae deletion strains, locus YPL106C, strain sse1, hits give low values",0.87
same,normalized growth,"S. cerevisiae deletion strains, locus YPL240C, strain hsp82, hits give low values",0.971
same,normalized growth,"S. cerevisiae deletion strains, locus YPL241C, strain CIN2, hits give low values",0.987
same,normalized growth,"S. cerevisiae deletion strains, locus YPR119W, strain clb2, hits give low values",1.02
same,normalized growth,"S. cerevisiae deletion strains, locus YPR141C, strain kar3, hits give low values",1.02
same,normalized growth,"S. cerevisiae deletion strains, locus YPR163C, strain tif3, hits give low values",1.01
same,normalized growth,"S. cerevisiae deletion strains, locus YPR167C, strain met16, hits give low values",1.03
same,normalized growth,"S. cerevisiae deletion strains, strain wtn01, hits give low values",1.01
same,normalized growth,"S. cerevisiae strains, strain wild type, hits give low values",0.999
